The panel holds about 83,000 compounds, 20% with a hit somewhere; the sample as a whole holds those more often.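 Cells were grown in 96-well plates and exposed to the test compound at a single concentration for 48 hours; results are reported as percent growth, with values below 10 considered active.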 Active and inactive are the calls of the source.
Key:
Assay in all cases: NCI-60 one-dose screen, 48 h (100 = growth as untreated, 0 = no growth, -100 = all killed)
Settings in all cases: 10 µM unless noted
OVCAR-8 ovarian = test system: OVCAR-8 ovarian
OVCAR-5 ovarian = test system: OVCAR-5 ovarian
SK-OV-3 ovarian = test system: SK-OV-3 ovarian
IGROV1 ovarian = test system: IGROV1 ovarian
OVCAR-3 ovarian = test system: OVCAR-3 ovarian
HS 578T breast = test system: HS 578T breast
NCI/ADR-RES ovarian = test system: NCI/ADR-RES ovarian
T-47D breast = test system: T-47D breast
BT-549 breast = test system: BT-549 breast
MDA-MB-435 melanoma = test system: MDA-MB-435 melanoma
SW-620 colon = test system: SW-620 colon
MCF7 breast = test system: MCF7 breast
HCT-116 colon = test system: HCT-116 colon
HCC-2998 colon = test system: HCC-2998 colon
KM12 colon = test system: KM12 colon
OVCAR-4 ovarian = test system: OVCAR-4 ovarian
RPMI-8226 leukemia = test system: RPMI-8226 leukemia

Measured: growth

CC(=O)N=c1ccc2nc3c(cc(N)c4ccccc43)oc-2c1
inactive: SK-OV-3 ovarian 80.1% | BT-549 breast 10.4%
active: OVCAR-8 ovarian -22.1% | OVCAR-5 ovarian -73.5% | IGROV1 ovarian -81.7% | OVCAR-3 ovarian -82.8% | HS 578T breast -27.7% | NCI/ADR-RES ovarian -6.88% | T-47D breast -57.8% | MDA-MB-435 melanoma -82.3% | SW-620 colon -88.7% | MCF7 breast -74.9% | HCT-116 colon -45.2% | HCC-2998 colon -4.32% | KM12 colon -59.9%

O=C1Nc2ccccc2/C1=C\c1ccccc1O
inactive: OVCAR-8 ovarian 91.1% | OVCAR-5 ovarian 94.4% | OVCAR-4 ovarian 80.9% | SK-OV-3 ovarian 94.7% | IGROV1 ovarian 17.9% | OVCAR-3 ovarian 89.3% | HS 578T breast 86.2% | NCI/ADR-RES ovarian 84.9% | T-47D breast 71.9% | MDA-MB-435 melanoma 82.4% | SW-620 colon 95.8% | MCF7 breast 65.5% | HCT-116 colon 86.3% | HCC-2998 colon 94.5% | KM12 colon 82.3%

Cc1cc2c(C(C)C)c(O)c(O)c(C=Nc3ccccc3[N+](=O)[O-])c2c(O)c1-c1c(C)cc2c(C(C)C)c(O)c(O)c(C=Nc3ccccc3[N+](=O)[O-])c2c1O
inactive: OVCAR-8 ovarian 76.2% | OVCAR-5 ovarian 102% | OVCAR-4 ovarian 74.4% | SK-OV-3 ovarian 97.5% | IGROV1 ovarian 80.6% | OVCAR-3 ovarian 79.1% | HS 578T breast 81% | NCI/ADR-RES ovarian 94.8% | T-47D breast 83.1% | MDA-MB-435 melanoma 109% | SW-620 colon 96.3% | MCF7 breast 91.2% | HCT-116 colon 73.7% | HCC-2998 colon 79.5% | KM12 colon 47.7%

Oc1cccnc1CN1CCCC1
inactive: OVCAR-8 ovarian 94.7% | OVCAR-5 ovarian 97.9% | OVCAR-4 ovarian 108% | SK-OV-3 ovarian 103% | IGROV1 ovarian 102% | OVCAR-3 ovarian 117% | HS 578T breast 104% | NCI/ADR-RES ovarian 108% | T-47D breast 95.2% | MDA-MB-435 melanoma 107% | SW-620 colon 105% | MCF7 breast 93.9% | HCT-116 colon 116% | KM12 colon 113%

C[n+]1c(/C=C\C=C\N2CCCCC2)sc2ccccc21
inactive: OVCAR-5 ovarian 18.2% | OVCAR-4 ovarian 16.4% | HS 578T breast 34.5% | NCI/ADR-RES ovarian 62.5% | SW-620 colon 12.5% | HCC-2998 colon 14%
active: RPMI-8226 leukemia -30.4% | OVCAR-8 ovarian -17.7% | SK-OV-3 ovarian -3.97% | OVCAR-3 ovarian -24.8% | T-47D breast 5.32% | BT-549 breast 1.35% | MDA-MB-435 melanoma -1.72% | MCF7 breast 4.75% | HCT-116 colon -24.5% | KM12 colon -11%

NC(CCl)=NCC12CC3CC(CC(C3)C1)C2
active: RPMI-8226 leukemia -50.4% | OVCAR-8 ovarian -26.8% | OVCAR-5 ovarian 7.23% | OVCAR-3 ovarian -21.9% | NCI/ADR-RES ovarian 3.54% | BT-549 breast 1.18% | MDA-MB-435 melanoma -3.63% | SW-620 colon 3.96% | HCT-116 colon -69.2% | HCC-2998 colon -17.9% | KM12 colon -31.6%
inactive: OVCAR-4 ovarian 11.3% | SK-OV-3 ovarian 24.2% | HS 578T breast 47.9% | T-47D breast 15.7%

Reference: PubChem BioAssay (NCI)
